“And” between values parts separate entries of the source, which are not always exact repeats. Equal entries are not always repeated. About 83,000 compounds went through this panel and 20% of them were active in at least one assay; those are over-represented in the sample as a whole.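 Single-dose data. Exposure time 48 hours. Values below 10 considered active.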 The source made the active and inactive calls.
Assays:
Assay in all cases: NCI-60 one-dose screen, 48 h (100 = growth as untreated, 0 = no growth, -100 = all killed)
Details in all cases: 10 µM unless noted
[1] = tested on: HCT-15 colon
[2] = tested on: HT29 colon
[3] = tested on: SNB-75 CNS
[4] = tested on: SNB-19 CNS
[5] = tested on: PC-3 prostate
[6] = tested on: SK-MEL-5 melanoma
[7] = tested on: UACC-62 melanoma
[8] = tested on: LOX IMVI melanoma
[9] = tested on: SK-MEL-28 melanoma
[10] = tested on: SK-MEL-2 melanoma
[11] = tested on: SN12C renal
[12] = tested on: UO-31 renal
[13] = tested on: ACHN renal
[14] = tested on: CAKI-1 renal
[15] = tested on: A498 renal
[16] = tested on: EKVX NSCLC
[17] = tested on: CCRF-CEM leukemia
[18] = tested on: MOLT-4 leukemia
[19] = tested on: TK-10 renal

Measured: growth

NC(=S)NS(=O)(=O)c1ccc(N)cc1
inactive: [1] 96.8% | [2] 109% | [3] 93% | [4] 113% | [5] 102% | [6] 101% | [7] 119% | [8] 105% | [9] 109% | [10] 109% | [11] 109% | [12] 88.1% | [13] 96.5% | [14] 94.8% | [15] 82.8%

CCc1c(CC(=O)O)c2cc(C)ccc2n1Cc1ccc(Cl)cc1
inactive: [1] 99.2% and 98.3% | [2] 109% and 117% | [3] 84.1% and 93.7% | [4] 102% and 90.6% | [5] 95% | [6] 93.8% and 97.2% | [7] 84.9% and 83.8% | [8] 103% and 101% | [9] 129% and 125% | [10] 103% and 90.9% | [16] 98.8% and 93.4% | [11] 91.1% and 82.4% | [12] 76.6% and 73.4% | [13] 93.5% and 96.1% | [14] 90% | [15] 114% and 108% | [17] 97.4% and 106% | [18] 96.9% and 152%

CN1CCN(C2CCN(C(=O)Nc3cc(Oc4ccc(NC(=O)C5(C(=O)Nc6ccc(F)cc6)CC5)c(F)c4)ccn3)CC2)CC1
-88.3% (active) and 93.1% (inactive): [8]
-47.9% (active) and 98.4% (inactive): [19]
-34.8% (active) and 44.8% (inactive): [14]
-3.96% (active) and 53.5% (inactive): [13]
-60.3% (active) and 46.5% (inactive): [2]
-78% (active) and 70.7% (inactive): [7]
3.95% (active) and 115% (inactive): [4]
-68.6% (active) and 92.8% (inactive): [15]
-61.7% (active) and 92.4% (inactive): [12]
inactive: [10] 81.3%
-98% (active) and 80.1% (inactive): [6]
-77.5% (active) and 77.2% (inactive): [3]
-10.9% (active) and 86.6% (inactive): [18]
-12.3% (active) and 86.1% (inactive): [5]
-14.8% (active) and 93.5% (inactive): [1]
3.24% (active) and 99.4% (inactive): [16]
0.274% (active) and 101% (inactive): [17]

CC(=O)Nc1ccc(O)cc1
inactive: [1] 103% and 109% and 105% | [2] 99.8% and 96.8% and 108% | [3] 99.8% and 91.8% and 104% | [4] 101% | [5] 90.4% and 136% and 97.6% | [6] 98% and 113% and 112% | [7] 99.9% and 102% and 106% | [8] 103% and 101% and 106% | [9] 114% and 66.2% and 125% | [10] 95.7% and 81.9% and 108% | [16] 95% and 101% and 113% | [11] 90.2% and 102% and 108% | [12] 84.3% and 98% and 90% | [19] 87.4% and 69.9% and 101% | [13] 100% and 104% | [14] 98% and 94.4% and 101% | [15] 100% and 102% and 94.1% | [17] 88.7% and 108% | [18] 102% and 100%

COc1cc2c(Nc3ccc(Cl)c(Cl)c3F)ncnc2cc1OCC1C[C@@H]2CN(C)C[C@@H]2C1 (some centres not stated)
-93.5% (active) and 32.1% (inactive): [4]
-76.7% (active) and 18.4% (inactive): [11]
active: [1] -89.2% and -0.559% | [2] -90.2% and -11.5% | [3] -96% and -40.9% | [6] -97.6% and -97.4% | [7] -86.3% and -27.8% | [8] -92% and -92.9% | [9] -96.3% and -63.1% | [12] -84.8% and -66.7% | [19] -94.8% and -18.4% | [13] -97.8% and 8.5% | [14] -77.2% and -2.69% | [17] -44.9% and -0.854% | [18] -53%
inactive: [10] 74.2%
-83% (active) and 41.9% (inactive): [16]
-57.1% (active) and 15.6% (inactive): [5]
